24 molecules from PubChem BioAssay (NCATS) can be followed below.

Records with an inconclusive call do not appear. Unmarked numbers belong to inactive results. Activity calls are given as the source filed them. The call rests on the fitted dose curve; in most records, active means well fitted inhibition curve with a large enough effect; inconclusive means small, poorly fitted or top-dose-only effect; inactive means flat fitted curve, though single readings scatter. Where a SMILES comes first, the peptide text is derived from it. The star is where a group is joined. AFC = O=c1cc(C(F)(F)F)c2ccc(N*)cc2o1

One assay deals with CRL-7250. Put plainly: Cytotoxic Profiling of Annotated Libraries Using Quantitative High-Throughput Screening (AID 1296008). Further: nearly all actives have a fitted effect of over 60% in size. The conditions noted are these: Five cell lines viability, CellTiter-Glo ATP luminescence, 48-72 h; max response: active compounds read low. The method in brief: (§1)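 Cells exposed to compounds for 48 or 72 hr at 37 degrees Celsius. Viability read as ATP-coupled luminescence with CellTiter-Glo after 10 min at room temperature.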
(In ATP-based viability assays light output follows the ATP content of the culture.)

In a further assay the test system is HEK293. The description is as above. The settings on record: Five cell lines viability, CellTiter-Glo ATP luminescence, 48-72 h; max response: active compounds read low. The method in brief:
as §1
On the % scale 0 is the no-effect control and ±100 the full control effect; potency means the concentration at half of the fitted maximal effect.

As to `CC1OC2OC(=O)C3(C)CC4=C(CO)C5=C(CC(=O)C4(C)C(C1=O)C23)C(C)(C)OC(=O)C5` (stereo not drawn), the max response was -28.4% in the assay on CRL-7250 and -12.2% in the assay on HEK293.
As for `O=C(O)c1cc(-c2c(-c3ccccc3)nn3ccccc23)n[nH]c1=O`, the molecule was classed as inactive in the assay on CRL-7250. In the assay with HEK293, the max response was -2.65%.
As to `CC(C)O[C@@H]1O[C@H](CO)[C@@H](O)[C@H](O)[C@H]1O`, the max response in the assay on CRL-7250 was 1.32%; with HEK293 it was 1.2%.
For the molecule `COc1c2c(c(C)c3c1C(=O)OC3)O[C@@]1(C)CC(O)C(C(C)(C)O)[C@](C)(CCC(=O)O)[C@H]1C2` (stereo partly drawn), the molecule was called inactive with CRL-7250. The max response in the assay with HEK293 was 4.24%.
On to `CN(C)C/C=C/C(=O)Nc1cccc(C(=O)Nc2ccc(Nc3nccc(-c4cccnc4)n3)cc2)c1`, for which the results for the Potency in the assay with CRL-7250 and in the assay with HEK293 were 7.31 µM (active) and 5.8 µM (active), respectively.
For the molecule `Cc1nc(NC(=O)N2CCCC2C(N)=O)sc1-c1csc(C(C)(C)C)n1` (stereo not drawn), the max response in the assay with CRL-7250 was -8.95%; with HEK293, -25.9%.
The corresponding values for `C/C=C(\C)C(=O)OCC1OC(OC2OC(COC(=O)/C(C)=C/C)C(OC3OC(CO)C(OC(=O)/C(C)=C/C)C(OC(=O)/C(C)=C/C)C3O)C(O)C2O)C(O)C(O)C1OC1OC(CO)C(OC(=O)/C(C)=C/C)C(OC(=O)/C(C)=C/C)C1O` (stereo not drawn) are -8.02% and -7.34%.
For the molecule `C[C@H]1CC[C@@H]2N(C1)C[C@@H]1[C@H]([C@@H](O)[C@H](O)[C@]3(O)[C@H]1C[C@@]14OC5(O)[C@@H](C[C@@H](O)[C@@H]31)[C@]4(C)CC[C@@H]5O)[C@]2(C)O`, in the assay on CRL-7250, the molecule was called inactive. Also, the max response in the assay on HEK293 was -8.96%.
For `CC1C(=O)OCC2=CCN3CCC(OC(=O)C(C)(O)C1(C)O)C23` (stereo not drawn) the same measures were “inactive” and -9.35%.
Regarding `CCN1CCN(Cc2ccc(Nc3ncc(F)c(-c4cc(F)c5nc(C)n(C(C)C)c5c4)n3)nc2)CC1`, in the assay with CRL-7250, the max response is -7.11%. Besides, the Potency in the assay with HEK293 was 3.66 µM (active).
For the molecule `C=CC(C)(O)C(O)CC1C(C)(O)C(O)C(O)C2C(C)(C)CCCC21C` (stereo not drawn), the max response in the assay on CRL-7250 was 1.81%; in the assay with HEK293, -10.3%.
Turning to `CC(=O)N[C@@H](Cc1c[nH]c2ccccc12)C(=O)N[C@@H](CCC(=O)O)C(=O)N[C@@H](Cc1cnc[nH]1)C(=O)N[C@@H](CC(=O)O)C(=O)Nc1ccc2c(C(F)(F)F)cc(=O)oc2c1` (Ac-WEHD-{AFC}), in the assay on CRL-7250, the molecule was classed as inactive. In addition, in the assay on HEK293, the max response is -1.72%.
For the molecule `CC[C@H](C)[C@H](NC(=O)[C@H]([C@@H](C)CC)N(C)C(C)=O)C(=O)N[C@H](C(=O)N[C@@H](CC(C)C)C(=O)[C@@]1(C)CO1)[C@@H](C)O`, the Potency with CRL-7250 was 0.0291 µM (active); in the assay with HEK293, 0.0092 µM (active).
Turning to `COc1cc(Br)c(S(=O)(=O)Nc2ccc(C(F)(F)F)c(O[C@@H]3CCN(C)C3)c2)cc1OC`, the max response is -0.0326% in the assay with CRL-7250 and -36.5% in the assay on HEK293.
In the case of `CC(=O)N1CCN(Cc2ccc([C@H](C)Nc3nccc(N4C(=O)OC[C@@H]4C(C)C)n3)cc2)CC1`, the Potency in the assay on CRL-7250 is 0.92 µM (active). Besides, the max response with HEK293 was -108%.
For `O=C(Cc1ccc(-c2ccccc2)cc1)NC1CCC1`, the call in the assay on CRL-7250 was inactive. For the same molecule, the max response in the assay with HEK293 was 2.52%.
`c1ccc(-c2csc(N3CCOCC3)n2)cc1`: in the assay on CRL-7250, the max response is 1.19%. The molecule was classed as inactive in the assay on HEK293.
Regarding `C[C@@H]1O[C@@H](O[C@@H]2[C@@H](O)[C@H](O[C@H]3CC[C@@]4(C)C(CC[C@]5(C)C4CC=C4[C@@H]6CC(C)(C)CC[C@]6(C(=O)O[C@@H]6O[C@H](CO)[C@@H](O)[C@H](O)[C@H]6O)CC[C@]45C)C3(C)C)O[C@H](C(=O)O)[C@H]2O)[C@H](O)[C@H](O)[C@H]1O` (stereo partly drawn), in the assay with CRL-7250, the call was inactive. Besides, the max response with HEK293 is 3.46%.
As to `C=C(C(=O)O)C1CC(O)C2(C)CCCC(=C)C2C1` (stereo not drawn), the max response with CRL-7250 was -4.23%; with HEK293, 0.173%.
Turning to `O=C1C=CC2OC(c3ccccc3)C(O)C2O1` (stereo not drawn), the max response in the assay with CRL-7250 is -15.8%. Besides, the Potency in the assay on HEK293 was 23.1 µM (active).
In the case of `O=C(/C=C\c1ccc(O)cc1)N[C@@H](Cc1ccc(O)cc1)C(=O)O`, the max response with CRL-7250 is -7.69%; in the assay on HEK293, 1.95%.
Turning to `CC(C)(C)CCN1C[C@@H]2C(CNC(=O)c3cc(Cl)cc(Cl)c3)[C@@H]2C1` (stereo partly drawn), the max response in the assay on CRL-7250 is -6.01%; with HEK293, -15.4%.
On to `CC(=O)O[C@@H]1[C@@H](OC(=O)/C=C/c2ccccc2)[C@@H](OC(C)=O)[C@H](O[C@H]2[C@@H]3C=CO[C@@H](O[C@@H]4O[C@H](CO)[C@@H](O)[C@H](O)[C@H]4O)[C@@H]3[C@@]3(CO)O[C@@H]23)O[C@H]1C`, for which the result with CRL-7250 was inactive. For the same molecule, the max response with HEK293 was -5.93%.
Turning to `C=C[C@H]1CN2CC[C@H]1C[C@@H]2C(O)c1ccnc2ccc(OC)cc12` (stereo partly drawn), the molecule was classed as inactive with CRL-7250. In addition, the max response with HEK293 was -7.03%.
